# Test results published in PubChem BioAssay AID2073 (Sanford-Burnham Center for Chemical Genomics, 2009).
# The campaign covered roughly 290,000 compounds. About 570 (0.2%) were called active. About 1% were inconclusive and are not listed. The sample holds actives, similar compounds and a random draw of the others, so the mix is not that of the screen. No stated cut-off is given here; in the data, active means inhibition mostly above about 51% (no sharp cut-off); inconclusive means no clear call, values can overlap the other calls; inactive means mostly below about 53%.
# Target: Voltage-dependent N-type calcium channel subunit alpha-1B (Homo sapiens) (UniProt Q00975)
# Sequence (Q00975 whole entry, looked up): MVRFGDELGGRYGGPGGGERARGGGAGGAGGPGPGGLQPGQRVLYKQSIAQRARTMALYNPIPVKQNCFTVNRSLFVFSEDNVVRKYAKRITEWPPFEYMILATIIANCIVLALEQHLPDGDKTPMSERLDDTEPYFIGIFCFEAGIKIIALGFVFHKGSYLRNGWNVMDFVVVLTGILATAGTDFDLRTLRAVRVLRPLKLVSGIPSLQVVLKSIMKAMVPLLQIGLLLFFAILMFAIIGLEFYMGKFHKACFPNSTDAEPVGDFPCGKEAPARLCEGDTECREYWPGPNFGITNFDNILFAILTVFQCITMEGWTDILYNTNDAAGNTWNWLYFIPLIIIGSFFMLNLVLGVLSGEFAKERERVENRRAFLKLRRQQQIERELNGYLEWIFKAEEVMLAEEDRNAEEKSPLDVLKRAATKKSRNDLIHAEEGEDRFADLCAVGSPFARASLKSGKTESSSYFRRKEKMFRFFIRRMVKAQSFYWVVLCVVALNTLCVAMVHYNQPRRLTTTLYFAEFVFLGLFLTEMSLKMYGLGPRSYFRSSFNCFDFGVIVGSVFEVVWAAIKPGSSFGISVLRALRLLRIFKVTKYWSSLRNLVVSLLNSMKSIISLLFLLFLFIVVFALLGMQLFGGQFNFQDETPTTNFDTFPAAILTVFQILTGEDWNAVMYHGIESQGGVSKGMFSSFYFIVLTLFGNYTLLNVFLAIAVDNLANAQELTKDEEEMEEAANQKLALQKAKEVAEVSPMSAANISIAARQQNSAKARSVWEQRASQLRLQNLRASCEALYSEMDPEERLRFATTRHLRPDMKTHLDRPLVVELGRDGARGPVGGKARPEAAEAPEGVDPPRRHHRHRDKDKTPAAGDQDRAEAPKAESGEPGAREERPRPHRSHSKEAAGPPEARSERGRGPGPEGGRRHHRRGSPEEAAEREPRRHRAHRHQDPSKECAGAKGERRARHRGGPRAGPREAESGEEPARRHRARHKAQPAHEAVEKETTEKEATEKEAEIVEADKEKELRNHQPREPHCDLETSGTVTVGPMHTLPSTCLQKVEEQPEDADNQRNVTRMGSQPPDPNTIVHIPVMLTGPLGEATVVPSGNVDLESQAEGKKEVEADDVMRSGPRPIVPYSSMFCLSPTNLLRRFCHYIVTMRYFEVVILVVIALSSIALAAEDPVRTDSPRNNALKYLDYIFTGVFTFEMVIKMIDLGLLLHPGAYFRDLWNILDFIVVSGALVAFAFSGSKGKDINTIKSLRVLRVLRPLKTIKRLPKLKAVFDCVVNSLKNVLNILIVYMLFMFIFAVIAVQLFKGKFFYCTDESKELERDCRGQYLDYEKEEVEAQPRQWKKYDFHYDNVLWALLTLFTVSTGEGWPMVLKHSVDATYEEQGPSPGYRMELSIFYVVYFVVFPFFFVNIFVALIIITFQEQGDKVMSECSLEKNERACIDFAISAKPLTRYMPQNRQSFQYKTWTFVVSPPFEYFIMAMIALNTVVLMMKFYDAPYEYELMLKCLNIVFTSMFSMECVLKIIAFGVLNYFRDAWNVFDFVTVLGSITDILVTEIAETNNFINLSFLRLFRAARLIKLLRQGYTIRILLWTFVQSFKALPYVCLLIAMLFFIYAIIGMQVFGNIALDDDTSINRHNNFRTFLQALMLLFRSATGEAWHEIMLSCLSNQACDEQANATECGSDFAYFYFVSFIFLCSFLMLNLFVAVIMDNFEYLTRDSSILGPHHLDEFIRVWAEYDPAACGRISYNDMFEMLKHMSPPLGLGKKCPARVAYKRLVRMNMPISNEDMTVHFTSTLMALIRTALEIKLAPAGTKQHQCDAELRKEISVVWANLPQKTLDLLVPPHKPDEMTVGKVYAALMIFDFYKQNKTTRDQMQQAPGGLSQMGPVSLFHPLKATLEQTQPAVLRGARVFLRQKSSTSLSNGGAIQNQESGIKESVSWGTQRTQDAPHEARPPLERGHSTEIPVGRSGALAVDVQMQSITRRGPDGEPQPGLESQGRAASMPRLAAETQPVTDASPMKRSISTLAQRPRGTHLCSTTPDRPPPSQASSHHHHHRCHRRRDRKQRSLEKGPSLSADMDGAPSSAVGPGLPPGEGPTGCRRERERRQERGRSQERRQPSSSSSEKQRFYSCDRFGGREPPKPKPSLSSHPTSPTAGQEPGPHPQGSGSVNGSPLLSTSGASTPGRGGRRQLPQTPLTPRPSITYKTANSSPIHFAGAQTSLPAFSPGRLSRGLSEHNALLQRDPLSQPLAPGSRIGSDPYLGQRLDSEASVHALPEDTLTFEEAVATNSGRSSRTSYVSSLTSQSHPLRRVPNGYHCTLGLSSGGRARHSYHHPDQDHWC
# Assay: disruptors of CaV2.2 binding to Mint1 – biochemical, HTRF (AID 2073)
# Settings: HTRF protein-protein interaction, Mint1-CaV2.2, at 20 µM, stronger effect = higher value
SMILES,inhibition,inhibition (measured here: average of repeat tests)
CCOC(=O)C1CCCN(C(=O)CC(C)c2ccccc2)C1 (configuration not stated),-3.1% (inactive),–
CC(=O)c1sc2nc(CSc3nncn3C)[nH]c(=O)c2c1C,22.1% (inactive),–
O=C(N/N=C1\CCCc2ccccc21)c1cccc(Br)c1,-12.7% (inactive),–
N#Cc1ccc(N=c2ssnc2Cl)cc1,44.2% (inactive),–
CC(C)CNC(=O)CSc1nc(-c2cccs2)cc(C(F)(F)F)n1,16.7% (inactive),–
O=C(CC1NCCNC1=O)Nc1cccc([N+](=O)[O-])c1 (configuration not stated),-6.8% (inactive),–
CCOC(=O)c1ccc(N2C(=O)c3n[nH]c(-c4ccco4)c3C2c2cccc([N+](=O)[O-])c2)cc1 (configuration not stated),27.2% (inactive),–
CNC(=S)/N=C(/Nc1ccccc1)c1ccccc1,59.9% (active),–
COc1ccc(C(=O)/C=C/C(=O)N(CC(=O)NC2CCCCC2)Cc2ccccc2)c(O)c1,64.1% (active),–
CC(C)CNc1nc(Oc2ccc(=O)[nH]n2)nc(N2CCOCC2)n1,-12.9% (inactive),–
CCNc1ccc(Br)cc(C(=O)/C=C/c2ccc(Cl)cc2Cl)c1=O,23.6% (inactive),–
CC1CCN(CC(=O)Nc2cccc(Cl)c2)CC1,-2.2% (inactive),–
Nc1nc(N)c(N=Nc2ccc(S(N)(=O)=O)cc2)c(=O)[nH]1,13.6% (inactive),–
COc1cc(N=c2ssnc2Cl)c(OC)cc1Cl,46.5% (inactive),–
CCOCCn1c(=NC(=O)c2cc(Cl)sc2Cl)sc2cc(S(N)(=O)=O)ccc21,53.8% (active),–
CCOC(=O)C1CCN(C(=O)Nc2ccc3nc(C)c(C)nc3c2)CC1,36% (inactive),–
CCCCCCC(=O)N(O)C1CC(=O)N(c2ccccc2)C1=O (configuration not stated),65.6% (active),–
Cn1c(N)c(C(=O)COC(=O)c2cc(-c3ccccc3)nc3ccccc23)c(=O)n(Cc2ccccc2)c1=O,21.7% (inactive),–
O=C(c1ccccc1)c1ccc2nc(-c3ccco3)c(-c3ccco3)nc2c1,76.5% (active),–
COc1cc(OC)c(C2C(C#N)=C(C)NC(C)=C2C#N)c(C(=O)O)c1,-3.5% (inactive),–
O=C(CSc1nnc(-c2ccco2)n1-c1ccccc1)NCC1CCCO1 (configuration not stated),9.9% (inactive),–
COC(=O)c1c(NC(=O)COC(=O)c2ccc(NC(=O)CC#N)cc2)sc2c1CCCCC2,78.4% (active),–
CC1=C(C(=O)O)N2C(=O)C(NC(=O)c3ccn(C)n3)C2SC1 (configuration not stated),-8.1% (inactive),–

SMILES,inhibition,inhibition (measured here: average of repeat tests)
CCOc1ccc(N2C(=O)CC(S/C(N)=N/N=C/c3cccs3)C2=O)cc1 (configuration not stated),10.6% (inactive),–
Cc1cc(C)c(C#N)c(Nc2ccccc2Cl)n1,5.7% (inactive),–
Cc1cc(C)cc(NC(=S)NCc2cccnc2)c1,-3.3% (inactive),–
Cc1ccn2c(Nc3ccccc3)c(-c3ccccn3)nc2c1,21.1% (inactive),–
COc1ccccc1NC(=O)c1c(NC(=O)CCC(=O)O)sc2c1CCCCC2,25% (inactive),–
COc1cc(OC)cc(C(=O)OCC(=O)NC(C)CCc2ccccc2)c1 (configuration not stated),34.5% (inactive),–
CC(C)CC(NC(=O)c1ccccc1)C(=O)N/N=C/c1ccco1 (configuration not stated),3.7% (inactive),–
CCCCc1ccc(-c2csc(/C(C#N)=C/c3ccco3)n2)cc1,49.9% (inactive),–
O=C1CC(c2ccco2)Cc2nc(Nc3ccc(F)cc3)ncc21 (configuration not stated),6.4% (inactive),–
O=C1NC(=O)/C(=C/c2ccc(N3CCOCC3)o2)N1,52.2% (inactive),3.9%
COCC(=O)N(Cc1nc2sc(C)c(C)c2c(=O)[nH]1)C1CCCCC1,4.2% (inactive),–
CCn1cc(C(=O)O)c(=O)c2cc(F)c(N3CCN(C(=S)NC(=O)c4ccccc4)CC3)cc21,-5.6% (inactive),–
CCc1ccc(Nc2n[n+](-c3ccccc3)c(-c3ccc(OC)c(Br)c3)s2)cc1,19.2% (inactive),–
CN(C)c1cccc(C(=O)OCC(=O)NC2CCCC2)c1,2.1% (inactive),–
Cc1nn(CC(=O)N2CCC(N3CCCCC3)CC2)c(=O)c2c1sc1ccccc12,16.1% (inactive),–
CSc1nc(-c2ccco2)cc(-c2ccccc2)c1C#N,15.4% (inactive),–
CCOC(=O)C(O)(CC(=O)c1ccc(OC)cc1)C(F)(F)F (configuration not stated),-6.5% (inactive),–
Cc1ccc(C)c(N2CCN(C(=O)CCn3c(=S)[nH]c4cc5c(cc4c3=O)OCO5)CC2)c1,4.3% (inactive),–
CC1(C)CC2CC(C)(CN2C(=S)Nc2ccccc2)C1 (configuration not stated),12.7% (inactive),–
Cc1cc(N2CCC(C(=O)NC3CCCCC3)CC2)nc(-c2ccccc2)n1,-4% (inactive),–
c1ccc2c(c1)nc(NCCN1CCOCC1)c1nncn12,6.6% (inactive),–
COc1ccccc1S(=O)(=O)Cc1ccc(C(=O)N2CCCC2)o1,0.3% (inactive),–
O=C(CSc1cccc2cccnc12)Nc1ccccc1F,12.1% (inactive),–
